Measurements: article PMC12136788
Numbering of substitutions follows the chain as printed. Over roughly 5,800 sequences, “enrichment r” has its median near 0.54; the highest 2% begin near 16. The sample as a whole holds a higher share of the highest values than the screen did.

B1: ENSG00000136451:be:win_1501|CDS_3pUTR|ENSG00000136451|bound_else_gene|NA|bound_elsewhere_windowed (ssRNA)
RNA: GGGAGUUCUACAGUCCGACGAUCGCAAUGAGACCUGUAGAGAGCAUGCCUUUCUUGCCCCAAGCUUUGCCUACAUCACCGCCUUGGUAAACAGUAUUAUAAAAUCAAAAUAUGGGUAAAAGUAAAUAUUUACCAGCAACUUAACAACAGAGGAUUGAGCAUCA
B2: chr8:41262032:41262394:-|3pUTR|ENSG00000104332|msi1|total|mutant (ssRNA)
RNA: GGGAGUUCUACAGUCCGACGAUCGGCCGUUCUGACCUGUUGCCAGCAGAUACACAGGACAUGGAUGAAAUUCCCGUUUCCUCCCGUUUCUUCCUGCCGUACUCCUCUUUCCGAUCCUAAGUCUCUUACAAAAGCUUUGAAUACCAACAGAGGAUUGAGCAUCA
B3: chr1:6522505:6522606:-|3pUTR|ENSG00000162408|msi1|FALSE|unique (ssRNA)
RNA: GGGAGUUCUACAGUCCGACGAUCCUGGGAUUACAGGCGUGAGCCACUGCGCCUGGCCUGAAGCUAUUCUUUACAAAAGCUCUUAGUUUUUGUUUGUUUGUUUGUUUUUUUCUUUUGCGACGGACUCUCUGUCGCCAAGGCUGGCAACAGAGGAUUGAGCAUCA
B4: chr12:95077336:95077437:-|3pUTR|ENSG00000180263|msi1|FALSE|unique (ssRNA)
RNA: GGGAGUUCUACAGUCCGACGAUCUCCUCAUUGACCCAUCCGCAUCUCUGUUUAUCCAAGACUUCUCUGUGAUAGCUGACCCUUAGUCUUUCUCUCCCCUAUUCCUCCAGACUAGAUCCUGUCUCCUUCCUGCAGCCCCGACACCAACAGAGGAUUGAGCAUCA
B5: chr2:121605696:121605828:-|CDS|ENSG00000074054|unk|total|mutant (ssRNA)
RNA: GGGAGUUCUACAGUCCGACGAUCGACCGACUAUUUCUCAGACAAACAGAAGUCUGCUGACCUUGAGCAUGACCAGACCAUGUCCGAUAAACUUGUGGAUGGACUUGCUACCUCUUGGGUGAACUCCCGCAAUUACAAGGUAAGCAACAGAGGAUUGAGCAUCA
B6: chr10:24583932:24584033:-|3pUTR|ENSG00000107863|unk|total|mutant (ssRNA)
RNA: GGGAGUUCUACAGUCCGACGAUCAACAAAAGUGCCUCAUCAUAAAAAUACAGUUGGUUUUCCGGGUGCCAUAUUGUUAAAAUCCGAUAACUUACUUACAUUGAAUAAACGAAUGCGUUUUAUUGGUAACAGAUAUCAUUACAUCAACAGAGGAUUGAGCAUCA
B7: chr5:171862525:171862626:-|3pUTR|ENSG00000072803|msi1|FALSE|unique (ssRNA)
RNA: GGGAGUUCUACAGUCCGACGAUCGACAGUGCAUGGAAAGGACGUUGGCAUCCAAUUGGCACUCCUUCUCCCUUAUUCAAUAUUAGGUUUGAUUUGCCCUUCGCCAUUGUUUCCAAAGAUCAAGGAAUGUCAAUAACAUUUUAACAACAGAGGAUUGAGCAUCA
B8: chr7:56101660:56101848:-|3pUTR|ENSG00000106153|msi1|FALSE|unique (ssRNA)
RNA: GGGAGUUCUACAGUCCGACGAUCUGGAGAGAUGGAAAAUCAGCUCUCAUAACUAAGUUAAUUUAGUAUAAAAAUAGAAUUGAUAGUGAGGGUAUAAAGUGUAACCAUCAGUUAAACCUCUCCUGUCAUUCCUGGCUUCCUUGCCAACAGAGGAUUGAGCAUCA
B9: chr7:101137467:101137738:+|3pUTR|ENSG00000106366|msi1|FALSE|unique (ssRNA)
RNA: GGGAGUUCUACAGUCCGACGAUCGUUAAAAGAUGGUAAACCAGAUCUGUCUCCAAGACCUUGGCCUCUCCUUGGAGGACCUUUAGGUCAAACUCCCUAGUCUCCACCUGAGACCCUGGGAGAGAAGUUUGAAGCACAACUCCCCAACAGAGGAUUGAGCAUCA
B10: chr14:74942539:74942640:-|3pUTR|ENSG00000119630|msi1|total|mutant (ssRNA)
RNA: GGGAGUUCUACAGUCCGACGAUCGUGUAUUUAUUACCGUCACACUCUUCAGUGACUCCUGCUGGUACCUGCCCUCUAUUUAUCCGCCAACUGUUUCCCUGCUGAAUGCCUCGCUCCCUUCAAGACGAGGGGCAGGGAAGGACACAACAGAGGAUUGAGCAUCA
B11: chr1:151048051:151048152:+|CDS|ENSG00000143443|unk|FALSE|unique (ssRNA)
RNA: GGGAGUUCUACAGUCCGACGAUCGACCGCCUGGCUGGACCAGCGGCUGCCGAGCUCUUGGCCGCCACGGUGUCCACCGGCUUUAGCCGGUCGUCCGCCAUUAACGAGGAGGAUGGGUCUUCAGAAGAGGGGGUUGUGAUUAAUCAACAGAGGAUUGAGCAUCA
B12: chrX:65741840:65741941:+|3pUTR|ENSG00000147065|msi1|total|mutant (ssRNA)
RNA: GGGAGUUCUACAGUCCGACGAUCAAAUUGUUUUUGGAGGGGUUUAUGCUCAAUCCAUGUUCUAUUUCAGUGCCAAUAAAAUUCCGGAAGACUUCACAGUGACUCAAUCGUUCUUUGUGGUAUGAGUGGGCCGCUGUAAGAUAUCAACAGAGGAUUGAGCAUCA
B13: chr12:106067485:106067586:-|CDS|ENSG00000074590|msi1|FALSE|unique (ssRNA)
RNA: GGGAGUUCUACAGUCCGACGAUCCCUGAAGAAGCGAAGCAACAGCGAGCAUCGCUCUCACAGCACUGGCUUCAUUGAAGGUGUAGUUGGUCCUGCCUUACCCUCUACUUUCAAGAUGGAGCAGGACUUGUGCAGGACUGGCGUCAACAGAGGAUUGAGCAUCA
B14: chr12:7729382:7729740:-|three_prime_utr|ENSG00000198178|control|control|control (ssRNA)
RNA: GGGAGUUCUACAGUCCGACGAUCAUCUACAUAUAAAUGAAAUAUUCUCCCUGGAAAUGUGUUUGGGUUGGCAUCCACCGUUGUAGAAAGCUAAAUUGAUUUUUUAAUUUAUGUGUAAGUUUUGUACAAGGAAUGCCCCUAAAACAACAGAGGAUUGAGCAUCA
B15: chr12:98549714:98549829:+|3pUTR|ENSG00000120802|unk|total|mutant (ssRNA)
RNA: GGGAGUUCUACAGUCCGACGAUCGAAGAUGUAUAUUCCGACCAGCACACAAUUUUGAUUUCAAUCCGCCUUAUUCUAAUAUUCCGCUUUCCGAUCUUUCAUACACAUUUUCACGUACUUUGCAAUUGAGACCAGAAAGACUUGCAACAGAGGAUUGAGCAUCA
B16: chrX:131089436:131089558:+|3pUTR|ENSG00000147256|unk|FALSE|unique (ssRNA)
RNA: GGGAGUUCUACAGUCCGACGAUCGGGAAACCUCAAGUGUAGGUCUAAUUAGUGUUUCUGGGAUCCAAAGUUAGAGGAAAAUUUAGAUUUUAUUGCCUGGAUCUGCUUUAAAGACAAUUGGUGUUUACACCCUCUUGUCAGCAACAACAGAGGAUUGAGCAUCA
B17: chr7:2728618:2728646:-|3pUTR|ENSG00000146535|msi1_unk|FALSE|overlapping (ssRNA)
RNA: GGGAGUUCUACAGUCCGACGAUCUUUAAUUUCACUGUUAAUCCUUAUUGUCUUUUUUAUUAAGAUGUUGGAAAAGCAGGAGGUAGUUGUGCCUCAAUUAUUGCAAAAAUGUAACAAUAAAGUUCCUCAAAAUAAGAUCUGUUCCAACAGAGGAUUGAGCAUCA
B18: chr4:185586528:185586629:-|3pUTR|ENSG00000154556|msi1|total|mutant (ssRNA)
RNA: GGGAGUUCUACAGUCCGACGAUCAUCCAUAUGAUAUGUUGUACAUUUUAUGGAAAUGUAACCGAAUCUCACACAUUAUUUUACCGAAACCGAGUACAGAAGCAUCACAAGUAUUAAAGUUGGUUUCCGCAAGGAUCCGGAUUACAACAGAGGAUUGAGCAUCA
B19: chr4:168926953:168927063:+|3pUTR|ENSG00000129116|msi1_unk|total|mutant (ssRNA)
RNA: GGGAGUUCUACAGUCCGACGAUCCAAAAGAGUUUUCUAACAAGGUUAAUACCUCCGUUCUUAACAUUUUUUUUCUUUAUGUGCCGUGUUUUCAUGCUACCUUGGCCGGAAACUUAUUUACAAACCAUAUUAAAAGGCUAAUUUCAACAGAGGAUUGAGCAUCA
B20: chr20:53567570:53567671:-|3pUTR|ENSG00000171940|unk|FALSE|unique (ssRNA)
RNA: GGGAGUUCUACAGUCCGACGAUCUCACAAGCUGAGCCAUAUGUACAUAAUCUAGAUUUUGUUUUCAUAGUUUUGCACUUUUAUAGCCUAUUUUUGAAGAUUAACACAUUUGCAAGAUGAUUGACUCAAUCUUUGCCUAAUCCACAACAGAGGAUUGAGCAUCA
B21: chrX:131089436:131089558:+|3pUTR|ENSG00000147256|unk|total|mutant (ssRNA)
RNA: B16 RNA with U39C, A40C, U49C, A50C, U71C, A72C, U83C, A84C
B22: chr4:168926953:168927063:+|3pUTR|ENSG00000129116|msi1_unk|FALSE|overlapping (ssRNA)
RNA: B19 RNA with C54U, C55A, C83U, C84A, C105U, C106A
B23: ENSG00000136451:be:win_1601|3pUTR|ENSG00000136451|bound_else_gene|NA|bound_elsewhere_windowed (ssRNA)
RNA: GGGAGUUCUACAGUCCGACGAUCAAUAUUUACCAGCAACUUAACUUUUAGUUGAUUAAAGCAAAAAGUAAACCAUGAAAUUGGGAGAUUUUAUUACAUUAGUUAAUAAGAGUGUGGUAGCAUUUUUCUCCAAUUUGGCUGGGACAACAGAGGAUUGAGCAUCA
B24: chr12:98549714:98549829:+|3pUTR|ENSG00000120802|unk|FALSE|unique (ssRNA)
RNA: B15 RNA with C37U, C38A, C65U, C66A, C83U, C84A, C90U, C91A
B25: chr4:185586528:185586629:-|3pUTR|ENSG00000154556|msi1|FALSE|unique (ssRNA)
RNA: B18 RNA with C61U, C62A, C83U, C84A, C89U, C90A, C126U, C127A, C136U, C137A

molecular target: MSI1 full-length (mouse, UniProt Q61474 1-362); assay: nsRBNS (natural sequence RNA bind-n-seq); RBNS binding buffer (assumed for nsRBNS): 25 mM Tris pH 7.5, 150 mM KCl, 3 mM MgCl2, 0.01% Triton X-100, 500 ug/ml BSA, 20 U/ml SUPERase-In, 4 C; UNK is unkempt and MSI1 is Musashi-1; names of the RNAs are library labels; protein concentration not given here; high values mean tight binding
Sequence (Q61474 whole entry): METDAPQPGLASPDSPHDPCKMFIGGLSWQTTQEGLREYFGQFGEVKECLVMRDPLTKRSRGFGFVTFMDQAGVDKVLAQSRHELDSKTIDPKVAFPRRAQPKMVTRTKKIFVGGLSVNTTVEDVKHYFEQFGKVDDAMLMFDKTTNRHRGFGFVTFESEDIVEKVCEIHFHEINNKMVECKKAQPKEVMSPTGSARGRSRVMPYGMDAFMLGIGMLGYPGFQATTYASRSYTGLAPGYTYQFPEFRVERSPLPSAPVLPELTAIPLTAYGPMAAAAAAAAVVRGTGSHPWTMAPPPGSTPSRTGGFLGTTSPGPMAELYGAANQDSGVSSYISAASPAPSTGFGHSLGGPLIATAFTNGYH

Compared with B1, B2 is lower in binding signal: 0.827 enrichment R for the first, 0.417 enrichment R for the second.

Going from B3 to B4, the binding signal rises from 0.372 enrichment R to 1.24 enrichment R.

Compared with B5, B6 is lower in binding signal: 0.532 enrichment R for the first, 0.389 enrichment R for the second.

Going from B7 to B8, the binding signal rises from 0.699 enrichment R to 5.86 enrichment R.

First: B9
Second: B10
The binding signal of the first is lower: 0.316 enrichment R for the first, 0.338 enrichment R for the second.

First: B11
Second: B12
The binding signal of the first is higher: 0.497 enrichment R for the first, 0.205 enrichment R for the second.

Going from B13 to B14, the binding signal rises from 0.282 enrichment R to 0.681 enrichment R.

Compared with B15, B16 is higher in binding signal: 0.832 enrichment R for the first, 20.8 enrichment R for the second.

Going from B17 to B18, the binding signal rises from 0.334 enrichment R to 0.725 enrichment R.

First: B19
Second: B20
The binding signal of the first is lower: 0.747 enrichment R for the first, 4.98 enrichment R for the second.

Compared with B21, B22 is higher in binding signal: 0.224 enrichment R for the first, 20 enrichment R for the second.

First: B23
Second: B24
The binding signal of the first is lower: 1.37 enrichment R for the first, 23.7 enrichment R for the second.

B25 was tested, and the binding signal was 34.5 enrichment R.
